High-throughput results: PubChem, National Center for Advancing Translational Sciences (NCATS)
Sm TGR block: inhibitors of Schistosoma mansoni thioredoxin glutathione reductase; Q962Y6; purified TGR, DTNB reduction, TNB absorbance 405 nm; Potency, µM (series often up to 114 µM), without a hit: top-dose activity change, negative = inhibition, most hits filed as inhibitors; 360,000 tested, 3% active; also: potency is read from the fitted curve at half-maximal effect; nearly all actives have a fitted effect of over 60% in size
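First, TGR (20 nM dispensed) and NADPH were mixed with compound. Second, a 15 min room-temperature incubation followed. Third, further NADPH and then DTNB were added to start the reaction. Finally, TNB absorbance was monitored kinetically.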
Giardia FBPA inh: blocks Giardia fructose-bisphosphate aldolase activity. A8B2U2. purified Giardia FBPA. AID 2451. Potency, µM (doses to about 59.6 µM), for the others: at the top dose activity, negative = inhibition, most hits filed as inhibitors. 290,000 tested, 0.71% active; also: potency is read from the fitted curve at half-maximal effect; nearly all actives have a fitted effect of over 55% in size
Target sequence (A8B2U2 whole entry, looked up): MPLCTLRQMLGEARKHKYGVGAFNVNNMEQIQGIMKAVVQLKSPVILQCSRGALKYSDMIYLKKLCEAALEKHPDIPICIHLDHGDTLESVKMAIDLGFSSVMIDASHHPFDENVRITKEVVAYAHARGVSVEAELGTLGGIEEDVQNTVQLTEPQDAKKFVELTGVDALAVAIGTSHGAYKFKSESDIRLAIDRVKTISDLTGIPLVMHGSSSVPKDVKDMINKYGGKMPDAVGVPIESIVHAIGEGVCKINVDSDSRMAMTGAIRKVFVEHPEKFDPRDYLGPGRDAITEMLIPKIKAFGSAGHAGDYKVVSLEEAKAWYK
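Giardia FBPA (40 nM reagent) was preincubated 10 min at RT with compound (up to 57.5 uM final), then substrate plus GAPDH/TPI/NAD/arsenate coupling system with diaphorase/resazurin was added; resorufin fluorescence (525/598 nm) was read after 20 min.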
Pf growth 96h: inhibits malaria parasite growth, 96 h; P. falciparum luciferase reporter growth, 96 h; Potency, µM (top dose mostly 28.7 µM), without a hit: at the highest dose activity change, negative = inhibition, most hits filed as inhibitors; 320,000 tested, 6.9% active; also: potency is read from the fitted curve at half-maximal effect
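Compounds incubated with erythrocytes infected by luciferase-expressing P. falciparum (2% hematocrit, 0.05% parasitemia final) for 96 hours, 37 C in 5% CO2. Growth inhibition scored as decreased luciferase luminescence.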
Pf growth 48h: P. falciparum growth inhibition at 48 hours (one generation). P. falciparum luciferase growth in erythrocytes, 48 h. Potency, µM (doses to about 28.7 µM), for inactives: top-dose activity change, negative = inhibition, hits mostly inhibitors. 310,000 tested, 5.9% active. AID 504832; also: potency is read from the fitted curve at half-maximal effect
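Luciferase-expressing parasites in RBCs, 2% Hct / 0.1% parasitemia final; RPMI 1640 + 0.5% Albumax; 37 C, 5% CO2, one generation; luminescence read-out, lower signal = inhibition.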
HCMV inh: human cytomegalovirus inhibition; HFF cells, HCMV-luciferase reporter, 72 h; hits give low values; activity change, negative = inhibition, % at 57.5 µM; 410,000 tested, 4.5% active; AID 1259415; in the data active = activity change below about -60%; inconclusive = no clear call, values can overlap the other calls; inactive = above about -39%
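Cell-based, HFFs, 1000 cells/well, 16 h 37C; cpds in DMSO + HCMV-luc, MOI 1 PFU/cell; 72 h 37C; OneGlo luminescence after 5 min RT; norm. to buffer vs Salinomycin 10uM.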
Starred values were filed as active, the others as inactive; ? = inconclusive; . = no result given; [ ] = dose if it differs, or a comment. This is a sample that favours compounds with a hit; in the whole collection about 14% have one here. Unless noted, calls follow the shape of the dose curve; as a rule, active = well fitted curve in the direction sought with a large enough effect; inconclusive = small, poorly fitted or top-dose-only effect, or another doubt; inactive = no such curve, though single readings can be large; an effect the other way counts as inactive or inconclusive. % is scaled to controls: 0 for no effect and ±100 for the full control effect.

SMILES	Sm TGR block	Giardia FBPA inh	Pf growth 96h	Pf growth 48h	HCMV inh
Cc1ccc(S(=O)(=O)c2c(COC(=O)c3ccccc3Cl)c(-c3ccccc3)nn2C)cc1	-4%	-1%	6.6µM*	.	2
O=C(/C=C/c1cccc(Cl)c1)Nn1c(-c2cccs2)nc2ccccc2c1=O	-4%	9%	2.1µM*	-1%	?
O=C(Oc1ccc2c(=O)c(Cl)coc2c1)c1cccnc1	32µM*	4%	19%	57%	0
Cc1ccccc1NC(=S)NCc1ccccc1	1%	0%	75%	4%	-34
CC(C)(C)c1nnc(N/N=C/c2ccccc2O)n(N)c1=O	-20%	-18%	?	3.3µM*	-102*
CN(CC(=O)Nc1ccccc1C(F)(F)F)C(=O)c1ccc2c(=O)n3c(nc2c1)CCC3	-4%	.	-14%	-21%	37
CCCCNC(=O)CSc1nc2nc(C)c(Cc3c(F)cccc3Cl)c(C)n2n1	-5%	.	.	.	-14
O=C(/C=C/c1ccnc2ccccc12)c1cccs1	.	-25%	?	63%	-38
COc1ccc(OC)c(-n2c(-c3ccc(S(C)(=O)=O)cc3)cc(C=O)c2C)c1	-3%	-16%	?	12µM*	27
Cc1nc(NCCc2ccccc2)c2oc3ccccc3c2n1	2%	-3%	.	1%	-81*
COc1ccc(C(=O)COC(=O)c2cc([N+](=O)[O-])ccc2N2CCOCC2)c(OC)c1	-4%	.	2%	-8%	18
O=C(c1ccc2c(c1)OCCO2)N1CCN(c2ccc(C(F)(F)F)cn2)CC1	.	.	.	.	-60*
O=C(Nc1ccc(F)cc1)C1CCCN(S(=O)(=O)c2cccc3nonc23)C1 (centres undefined)	-4%	7%	3.7µM*	-20%	?
COc1ccc(C)cc1COC(=O)c1[nH]c(C)c(C(C)=O)c1C	?	10%	12µM*	?	-4
Cc1cc(O)cc(O)c1/C=N/NC(=O)c1ccc2c(c1)OCCO2	.	.	.	.	-100*
COc1ccc(S(=O)(=O)Nc2cccc(S(=O)(=O)N3CCCC3)c2)cc1OC	-3%	.	-12%	-10%	-20
OCC#CCSc1nnc(-c2ccc(Br)cc2)o1	-8%	-11%	.	87%	-13
O=C(NCCCN1CCOCC1)c1ccc2c(c1)N(Cc1cccc(Cl)c1)C(=O)c1ccccc1S2=O (centres undefined)	-7%	10%	-7%	12µM*	?
CN(C)C1(CNC(=O)C2CCC(=O)N(CCc3ccc(Cl)cc3)C2)CCCCC1 (centres undefined)	-1%	.	-29%	?	-4
O=S(=O)(NCC1CCCO1)c1ccc(-c2ccc(Cl)cc2)cc1 (centres undefined)	8%	0%	42%	0%	-60*
O=C(N/N=C/c1ccccc1C(=O)O)C(=O)N1CCCCC1	.	1%	6%	0%	5
Cc1[nH]n(-c2ccccc2)c(=O)c1C=Nc1cccc2cccnc12	3%	-19%	35%	?	-63*
COc1ccccc1-c1nn(-c2ccccc2)cc1C(=O)N1CCc2ccccc2C1	1%	.	3.7µM*	?	0
O=C(c1ccc([N+](=O)[O-])cc1)N1CCOCC1	.	.	.	.	3
O=C(CSc1nnc(-c2ccccc2F)n1CCc1ccccc1)Nc1ccc2[nH]c(=O)[nH]c2c1	-5%	-12%	2%	21%	-26
Cc1c(Cl)cccc1-n1nnc(-c2nc(-c3ccc4c(c3)OCO4)no2)c1C	-3%	.	.	.	20
Cc1ccc(S(=O)(=O)c2nc(-c3ccccc3Cl)oc2N(C)C)cc1	-9%	.	?	132%	.
COc1ccc(Cl)cc1NC(=O)c1cc(-c2ccc3c(c2)OCO3)on1	5%	.	.	.	29
Cc1c(C(=O)N(Cc2cccc(Br)c2)C2CCS(=O)(=O)C2)oc2ccccc12 (centres undefined)	-3%	.	13µM*	?	-11
Cc1nn(-c2ccccc2)c2nc(N)c(C(N)=O)cc12	14%	21%	41%	18%	77
